What was measured:
Test in all cases: log2 ratio of Biotin-Ahx-Ub-VS probe labelling (fragment/DMSO); higher = less target engagement (more negative = stronger competition), active = hit call of the paper (q ≤ 0.05, log2 ratio ≤ -1)
Settings in all cases: compound concentration: 200 uM; treatment time: 3 h
USP34 = USP34 (UniProt Q70CQ2)
Summary of the method: (§1)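 Global-median-normalised Spectronaut label-free quantities were compared by unpaired t-test, and values are average log2 ratios of fragment over vehicle. Only proteins with ≥2 unique peptides were used. HEK293T lysate (495 µg per sample) was treated in triplicate with fragment at 200 µM or vehicle for 3 h and then with Biotin-Ahx-Ub-VS at 0.5 µM final for 1 h. Labelled DUBs were then NeutrAvidin-enriched, digested with LysC and trypsin, and run by diaPASEF LC-MS/MS.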

USP36 = target: T1, USP36 (UniProt Q9P275)
T1 sequence (whole entry): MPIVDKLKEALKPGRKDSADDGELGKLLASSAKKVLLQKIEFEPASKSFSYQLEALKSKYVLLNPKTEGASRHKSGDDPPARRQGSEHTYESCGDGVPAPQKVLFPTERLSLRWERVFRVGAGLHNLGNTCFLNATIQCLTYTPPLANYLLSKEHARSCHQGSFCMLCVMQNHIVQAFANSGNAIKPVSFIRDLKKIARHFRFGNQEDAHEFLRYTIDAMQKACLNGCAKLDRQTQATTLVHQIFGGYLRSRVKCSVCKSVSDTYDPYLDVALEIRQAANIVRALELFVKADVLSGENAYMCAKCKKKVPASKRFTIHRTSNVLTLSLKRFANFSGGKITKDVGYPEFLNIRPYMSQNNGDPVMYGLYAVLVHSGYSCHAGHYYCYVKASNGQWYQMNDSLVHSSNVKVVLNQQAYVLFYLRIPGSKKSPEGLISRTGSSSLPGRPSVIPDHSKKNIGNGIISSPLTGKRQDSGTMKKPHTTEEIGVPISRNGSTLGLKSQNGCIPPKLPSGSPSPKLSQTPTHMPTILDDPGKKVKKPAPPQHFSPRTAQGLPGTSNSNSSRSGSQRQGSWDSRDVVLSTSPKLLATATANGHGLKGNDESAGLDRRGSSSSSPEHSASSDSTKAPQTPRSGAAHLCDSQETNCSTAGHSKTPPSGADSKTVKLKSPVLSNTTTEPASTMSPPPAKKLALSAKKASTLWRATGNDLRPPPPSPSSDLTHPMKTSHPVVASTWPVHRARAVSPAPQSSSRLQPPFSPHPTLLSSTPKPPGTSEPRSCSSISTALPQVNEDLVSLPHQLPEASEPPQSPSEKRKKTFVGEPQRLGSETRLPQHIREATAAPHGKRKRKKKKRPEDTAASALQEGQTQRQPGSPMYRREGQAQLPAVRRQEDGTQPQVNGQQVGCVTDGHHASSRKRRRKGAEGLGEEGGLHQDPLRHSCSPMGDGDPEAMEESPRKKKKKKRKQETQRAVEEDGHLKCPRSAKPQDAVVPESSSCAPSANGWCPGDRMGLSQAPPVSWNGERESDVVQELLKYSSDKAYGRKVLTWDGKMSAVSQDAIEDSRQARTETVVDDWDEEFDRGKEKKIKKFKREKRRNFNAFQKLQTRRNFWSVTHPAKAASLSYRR
Summary of the method: as §1

USP38 = target: T2, USP38 (UniProt Q8NB14)
T2 sequence (whole entry): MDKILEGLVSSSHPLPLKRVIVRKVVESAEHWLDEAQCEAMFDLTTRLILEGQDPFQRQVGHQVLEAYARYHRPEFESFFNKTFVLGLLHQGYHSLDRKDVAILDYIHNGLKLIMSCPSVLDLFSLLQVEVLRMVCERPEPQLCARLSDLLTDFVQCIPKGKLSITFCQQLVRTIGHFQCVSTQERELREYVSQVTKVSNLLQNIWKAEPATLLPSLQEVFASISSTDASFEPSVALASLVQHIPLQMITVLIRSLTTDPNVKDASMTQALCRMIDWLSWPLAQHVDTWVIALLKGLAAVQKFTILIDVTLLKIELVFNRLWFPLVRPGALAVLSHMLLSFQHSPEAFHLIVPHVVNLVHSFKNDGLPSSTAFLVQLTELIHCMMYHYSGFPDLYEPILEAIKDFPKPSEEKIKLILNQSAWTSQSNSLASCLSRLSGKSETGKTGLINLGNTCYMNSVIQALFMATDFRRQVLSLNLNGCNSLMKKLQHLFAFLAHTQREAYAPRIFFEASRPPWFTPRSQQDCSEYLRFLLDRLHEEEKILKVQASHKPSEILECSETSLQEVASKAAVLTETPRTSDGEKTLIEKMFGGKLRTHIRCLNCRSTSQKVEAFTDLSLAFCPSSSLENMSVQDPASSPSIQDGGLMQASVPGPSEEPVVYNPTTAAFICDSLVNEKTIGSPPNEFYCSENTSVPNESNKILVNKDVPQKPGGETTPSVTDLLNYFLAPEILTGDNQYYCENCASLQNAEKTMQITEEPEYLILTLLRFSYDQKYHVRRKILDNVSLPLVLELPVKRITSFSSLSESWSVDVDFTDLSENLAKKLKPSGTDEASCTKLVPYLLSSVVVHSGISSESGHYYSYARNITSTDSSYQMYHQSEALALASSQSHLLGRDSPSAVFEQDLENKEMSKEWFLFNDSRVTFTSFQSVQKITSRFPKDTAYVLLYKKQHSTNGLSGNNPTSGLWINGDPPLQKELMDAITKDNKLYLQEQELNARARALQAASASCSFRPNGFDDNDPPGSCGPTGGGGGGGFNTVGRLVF
Summary of the method: as §1

USP39 = target: T3, USP39 (UniProt Q53GS9)
T3 sequence (whole entry): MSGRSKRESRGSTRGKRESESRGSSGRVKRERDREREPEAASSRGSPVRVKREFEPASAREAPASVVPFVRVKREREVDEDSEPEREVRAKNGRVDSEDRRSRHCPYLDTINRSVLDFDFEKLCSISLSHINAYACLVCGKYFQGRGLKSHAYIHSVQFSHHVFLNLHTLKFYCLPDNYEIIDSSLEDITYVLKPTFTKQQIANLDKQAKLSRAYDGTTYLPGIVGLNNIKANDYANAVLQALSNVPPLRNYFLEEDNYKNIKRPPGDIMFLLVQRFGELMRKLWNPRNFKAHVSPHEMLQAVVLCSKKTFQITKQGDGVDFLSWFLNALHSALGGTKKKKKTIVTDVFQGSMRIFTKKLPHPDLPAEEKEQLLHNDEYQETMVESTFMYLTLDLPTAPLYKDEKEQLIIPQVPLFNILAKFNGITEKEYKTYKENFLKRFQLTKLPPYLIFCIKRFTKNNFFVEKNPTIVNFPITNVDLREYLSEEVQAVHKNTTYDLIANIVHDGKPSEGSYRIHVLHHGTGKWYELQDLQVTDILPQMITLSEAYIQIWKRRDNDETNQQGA
Summary of the method: as §1

USP4 = target: T4, USP4 (UniProt Q13107)
T4 sequence (whole entry): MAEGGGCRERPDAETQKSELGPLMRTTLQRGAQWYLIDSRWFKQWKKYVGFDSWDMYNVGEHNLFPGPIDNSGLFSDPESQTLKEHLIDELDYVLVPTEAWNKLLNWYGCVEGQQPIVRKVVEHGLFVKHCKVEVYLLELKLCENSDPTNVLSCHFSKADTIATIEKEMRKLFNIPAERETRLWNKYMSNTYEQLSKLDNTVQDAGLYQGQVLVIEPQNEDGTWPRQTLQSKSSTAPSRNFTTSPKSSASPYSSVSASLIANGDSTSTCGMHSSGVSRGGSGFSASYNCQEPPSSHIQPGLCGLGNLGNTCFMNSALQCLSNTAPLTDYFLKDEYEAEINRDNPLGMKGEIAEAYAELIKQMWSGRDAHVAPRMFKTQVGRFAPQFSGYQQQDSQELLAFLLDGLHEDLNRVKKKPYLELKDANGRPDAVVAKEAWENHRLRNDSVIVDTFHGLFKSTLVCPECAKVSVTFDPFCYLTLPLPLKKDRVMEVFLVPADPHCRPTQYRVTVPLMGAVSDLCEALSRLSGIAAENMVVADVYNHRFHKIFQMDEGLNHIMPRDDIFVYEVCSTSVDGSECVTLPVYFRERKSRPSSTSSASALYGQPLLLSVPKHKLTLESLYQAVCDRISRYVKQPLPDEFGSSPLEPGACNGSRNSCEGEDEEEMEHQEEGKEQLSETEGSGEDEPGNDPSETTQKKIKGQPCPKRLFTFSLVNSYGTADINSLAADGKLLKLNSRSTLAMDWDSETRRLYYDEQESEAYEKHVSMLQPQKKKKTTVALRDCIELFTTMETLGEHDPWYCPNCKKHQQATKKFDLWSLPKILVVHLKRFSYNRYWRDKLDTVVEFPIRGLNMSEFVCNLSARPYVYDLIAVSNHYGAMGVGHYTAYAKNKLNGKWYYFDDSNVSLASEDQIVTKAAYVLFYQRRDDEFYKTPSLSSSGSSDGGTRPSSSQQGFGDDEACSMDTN
Summary of the method: as §1

Measured: log2 ratio of Biotin-Ahx-Ub-VS probe labelling

Chain of USP34 (Q70CQ2 whole entry, the tested form may be a part): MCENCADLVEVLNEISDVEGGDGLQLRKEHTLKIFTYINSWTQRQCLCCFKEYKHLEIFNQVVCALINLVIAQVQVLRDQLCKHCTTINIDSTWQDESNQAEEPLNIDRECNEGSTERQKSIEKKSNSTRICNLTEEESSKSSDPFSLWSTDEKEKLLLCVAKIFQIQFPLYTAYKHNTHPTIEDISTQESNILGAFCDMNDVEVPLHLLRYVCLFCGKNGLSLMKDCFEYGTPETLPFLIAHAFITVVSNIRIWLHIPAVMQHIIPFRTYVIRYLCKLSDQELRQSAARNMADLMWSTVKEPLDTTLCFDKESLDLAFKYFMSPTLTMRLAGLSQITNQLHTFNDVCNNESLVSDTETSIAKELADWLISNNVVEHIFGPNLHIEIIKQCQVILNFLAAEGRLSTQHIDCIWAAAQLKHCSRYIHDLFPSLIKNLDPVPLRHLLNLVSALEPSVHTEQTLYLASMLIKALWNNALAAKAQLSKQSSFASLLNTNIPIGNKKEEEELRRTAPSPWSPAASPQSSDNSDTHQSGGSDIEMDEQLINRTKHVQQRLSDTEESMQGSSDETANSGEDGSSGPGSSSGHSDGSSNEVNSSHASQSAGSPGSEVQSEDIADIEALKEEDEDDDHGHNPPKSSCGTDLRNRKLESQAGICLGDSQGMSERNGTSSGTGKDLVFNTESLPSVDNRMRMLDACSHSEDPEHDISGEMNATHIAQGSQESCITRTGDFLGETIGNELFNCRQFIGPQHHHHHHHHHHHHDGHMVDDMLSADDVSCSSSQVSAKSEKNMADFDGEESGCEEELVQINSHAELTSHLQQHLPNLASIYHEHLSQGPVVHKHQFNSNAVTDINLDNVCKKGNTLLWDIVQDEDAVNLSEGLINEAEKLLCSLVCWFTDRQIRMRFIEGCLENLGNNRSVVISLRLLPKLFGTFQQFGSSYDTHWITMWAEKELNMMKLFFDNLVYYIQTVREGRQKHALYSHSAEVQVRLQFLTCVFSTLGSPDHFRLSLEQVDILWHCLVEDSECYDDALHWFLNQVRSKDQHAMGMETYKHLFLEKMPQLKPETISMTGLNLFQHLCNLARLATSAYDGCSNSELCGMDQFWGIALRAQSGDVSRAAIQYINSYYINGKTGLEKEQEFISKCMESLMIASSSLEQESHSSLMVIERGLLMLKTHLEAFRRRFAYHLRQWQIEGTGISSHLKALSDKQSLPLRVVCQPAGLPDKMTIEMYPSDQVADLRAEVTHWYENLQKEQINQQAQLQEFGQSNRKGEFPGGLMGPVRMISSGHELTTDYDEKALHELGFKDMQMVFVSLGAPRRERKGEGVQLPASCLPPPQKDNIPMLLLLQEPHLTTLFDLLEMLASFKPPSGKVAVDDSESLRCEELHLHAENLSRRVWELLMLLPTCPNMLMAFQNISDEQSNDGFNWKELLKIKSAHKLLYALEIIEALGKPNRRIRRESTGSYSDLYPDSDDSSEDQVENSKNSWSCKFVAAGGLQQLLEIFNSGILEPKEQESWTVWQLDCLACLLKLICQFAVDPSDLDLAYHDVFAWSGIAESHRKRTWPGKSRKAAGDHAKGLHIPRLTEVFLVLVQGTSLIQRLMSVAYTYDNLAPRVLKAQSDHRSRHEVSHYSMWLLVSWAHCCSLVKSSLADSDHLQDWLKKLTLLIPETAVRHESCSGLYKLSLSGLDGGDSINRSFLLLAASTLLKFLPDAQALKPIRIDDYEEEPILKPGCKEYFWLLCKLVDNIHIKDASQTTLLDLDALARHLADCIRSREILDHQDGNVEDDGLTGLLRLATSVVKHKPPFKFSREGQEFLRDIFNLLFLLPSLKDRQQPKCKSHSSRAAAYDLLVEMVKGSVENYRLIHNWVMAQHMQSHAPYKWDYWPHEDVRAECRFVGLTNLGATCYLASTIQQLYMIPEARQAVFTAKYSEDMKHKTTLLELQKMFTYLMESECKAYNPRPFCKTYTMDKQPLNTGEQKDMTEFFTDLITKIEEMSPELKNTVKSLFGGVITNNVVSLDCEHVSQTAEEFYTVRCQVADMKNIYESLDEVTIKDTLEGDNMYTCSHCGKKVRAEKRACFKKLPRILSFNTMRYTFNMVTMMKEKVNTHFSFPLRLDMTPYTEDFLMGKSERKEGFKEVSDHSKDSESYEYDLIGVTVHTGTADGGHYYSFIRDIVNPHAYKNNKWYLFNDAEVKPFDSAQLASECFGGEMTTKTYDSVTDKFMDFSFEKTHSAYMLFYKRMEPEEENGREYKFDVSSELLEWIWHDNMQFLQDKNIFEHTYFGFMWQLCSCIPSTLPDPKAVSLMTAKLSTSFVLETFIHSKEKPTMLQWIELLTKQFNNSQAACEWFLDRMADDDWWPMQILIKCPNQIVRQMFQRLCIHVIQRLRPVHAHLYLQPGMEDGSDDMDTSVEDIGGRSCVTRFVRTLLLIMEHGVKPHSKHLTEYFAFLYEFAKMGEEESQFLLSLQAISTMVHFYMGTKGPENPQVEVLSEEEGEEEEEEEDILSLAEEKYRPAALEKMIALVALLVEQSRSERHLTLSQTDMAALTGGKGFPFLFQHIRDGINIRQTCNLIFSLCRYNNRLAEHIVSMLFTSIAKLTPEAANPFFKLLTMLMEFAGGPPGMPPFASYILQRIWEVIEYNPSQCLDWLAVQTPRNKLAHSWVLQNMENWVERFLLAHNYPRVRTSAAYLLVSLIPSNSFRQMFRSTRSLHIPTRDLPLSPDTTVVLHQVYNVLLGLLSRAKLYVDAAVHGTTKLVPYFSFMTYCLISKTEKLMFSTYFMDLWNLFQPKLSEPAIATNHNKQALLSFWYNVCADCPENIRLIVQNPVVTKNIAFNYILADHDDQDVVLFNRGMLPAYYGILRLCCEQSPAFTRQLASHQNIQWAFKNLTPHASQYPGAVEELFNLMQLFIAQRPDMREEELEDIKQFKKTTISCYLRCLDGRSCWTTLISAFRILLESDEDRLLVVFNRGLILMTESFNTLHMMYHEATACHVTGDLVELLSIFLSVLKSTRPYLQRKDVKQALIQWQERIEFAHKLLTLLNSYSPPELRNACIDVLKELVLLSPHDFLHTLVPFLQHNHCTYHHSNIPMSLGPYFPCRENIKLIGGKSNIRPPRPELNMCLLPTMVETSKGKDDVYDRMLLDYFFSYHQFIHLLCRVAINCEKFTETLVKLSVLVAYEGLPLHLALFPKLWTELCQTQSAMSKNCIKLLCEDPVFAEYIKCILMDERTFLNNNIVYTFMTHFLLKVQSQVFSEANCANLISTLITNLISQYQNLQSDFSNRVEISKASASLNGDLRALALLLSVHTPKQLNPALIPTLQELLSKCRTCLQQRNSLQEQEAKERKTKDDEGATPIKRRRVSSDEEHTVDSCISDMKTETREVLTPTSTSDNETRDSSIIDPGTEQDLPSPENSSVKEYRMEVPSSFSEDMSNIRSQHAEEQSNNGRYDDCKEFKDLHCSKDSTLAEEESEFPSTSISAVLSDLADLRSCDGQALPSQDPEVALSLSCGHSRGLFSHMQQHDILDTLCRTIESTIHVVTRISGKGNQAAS

O=C(CCl)N1CCC2(CCC(O)CC2)CC1
inactive: USP34 -0.363 | USP36 -0.0873 | USP38 0.139 | USP39 0.333 | USP4 0.123
